{
  "source": "the supplement of paper PMC8728848",
  "binders": {"B1": {"name": "Strep tagII-anxA1 (Homo sapiens), P04083 (protein)", "chain": "MAMVSEFLKQAWFIENEEQEYVQTVKSSKGGPGSAVSPYPTFNPSSDVAALHKAIMVKGVDEATIIDILTKRNNAQRQQIKAAYLQETGKPLDETLKKALTGHLEEVVLALLKTPAQFDADELRAAMKGLGTDEDTLIEILASRTNKEIRDINRVYREELKRDLAKDITSDTSGDFRNALLSLAKGDRSEDFGVNEDLADSDARALYEAGERRKGTDVNVFNTILTTRSYPQLRRVFQKYTKYSKHDMNKVLDLELKGDIEKCLTAIVKCATSKPAFFAEKLHQAMKGVGTRHKALIRIMVSRSEIDMNDIKAFYQKMYGISLCQAILDETKGDYEKILVALCGGN"}},
  "experiment_in_all_cases": "glycan array binding signal (z-score within array); higher = stronger binding",
  "conditions_in_all_cases": "glycan notation: IUPAC condensed, linker removed",
  "key": {"Man(a1-2)Man(a1-3)Man": {"target": "Man(a1-2)Man(a1-3)Man", "summary_of_the_method": "(§1)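 Columns mapping to the same glycan were averaged after glycan names were converted to IUPAC-condensed notation. The data come from 3228 arrays in the Consortium for Functional Glycomics database, limited to those with an available protein sequence. Binding is reported as a within-array Z-score averaged across arrays of one protein sequence and across linkers.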"}, "[1]": {"target": "Neu5Ac(a2-3)Gal(b1-3)GalNAc(b1-4)[Neu5Ac(a2-3)]Gal(b1-4)Glc", "summary_of_the_method": "as §1"}, "[2]": {"target": "Neu5Ac(a2-3)Gal(b1-3)[Fuc(a1-4)]GlcNAc", "summary_of_the_method": "as §1"}, "[3]": {"target": "Neu5Ac(a2-3)Gal(b1-3)[Neu5Ac(a2-3)Gal(b1-4)]GlcNAc", "summary_of_the_method": "as §1"}, "[4]": {"target": "Neu5Ac(a2-3)Gal(b1-4)GlcNAc", "summary_of_the_method": "as §1"}, "[5]": {"target": "Neu5Ac(a2-3)Gal(b1-4)GlcNAc(b1-2)Man(a1-3)[GlcNAc(b1-2)Man(b1-4)GlcNAc(b1-2)Man(a1-6)]Man(b1-4)GlcNAc(b1-4)GlcNAc", "summary_of_the_method": "as §1"}, "[6]": {"target": "Neu5Ac(a2-3)Gal(b1-4)[Fuc(a1-3)]GlcNAc6S", "summary_of_the_method": "as §1"}, "[7]": {"target": "Neu5Ac(a2-3)Gal6S(b1-4)GlcNAc", "summary_of_the_method": "as §1"}, "[8]": {"target": "Neu5Ac(a2-3)[GalNAc(b1-4)]Gal(b1-4)GlcNAc(b1-3)GalNAc", "summary_of_the_method": "as §1"}, "Neu5Ac(a2-6)Gal(b1-4)Glc": {"target": "Neu5Ac(a2-6)Gal(b1-4)Glc", "summary_of_the_method": "as §1"}, "[9]": {"target": "Neu5Ac(a2-6)Gal(b1-4)GlcNAc(b1-2)Man(a1-3)[GlcNAc(b1-2)Man(a1-6)]Man(b1-4)GlcNAc(b1-4)GlcNAc", "summary_of_the_method": "as §1"}, "[10]": {"target": "Neu5Ac(a2-6)Gal(b1-4)GlcNAc(b1-3)Gal(b1-4)GlcNAc(b1-3)Gal(b1-4)GlcNAc", "summary_of_the_method": "as §1"}, "[11]": {"target": "Neu5Ac(a2-6)GlcNAc(b1-4)GlcNAc", "summary_of_the_method": "as §1"}, "[12]": {"target": "Neu5Ac(a2-8)Neu5Ac(a2-8)Neu5Ac", "summary_of_the_method": "as §1"}, "Neu5Ac(b2-6)GalNAc": {"target": "Neu5Ac(b2-6)GalNAc", "summary_of_the_method": "as §1"}, "[13]": {"target": "Neu5Gc(b2-6)Gal(b1-4)GlcNAc", "summary_of_the_method": "as §1"}},
  "note": "The entries come from a sample that favours the strongest signals as a whole.",
  "data": [
    {"binder": "B1", "values": [
      {"measurement": "glycan array binding signal (z-score)", "setting": "Man(a1-2)Man(a1-3)Man", "value": -0.123},
      {"measurement": "glycan array binding signal (z-score)", "setting": "[1]", "value": -0.502},
      {"measurement": "glycan array binding signal (z-score)", "setting": "[2]", "value": -0.529},
      {"measurement": "glycan array binding signal (z-score)", "setting": "[3]", "value": -0.763},
      {"measurement": "glycan array binding signal (z-score)", "setting": "[4]", "value": -0.209},
      {"measurement": "glycan array binding signal (z-score)", "setting": "[5]", "value": -0.74},
      {"measurement": "glycan array binding signal (z-score)", "setting": "[6]", "value": -0.736},
      {"measurement": "glycan array binding signal (z-score)", "setting": "[7]", "value": -0.312},
      {"measurement": "glycan array binding signal (z-score)", "setting": "[8]", "value": -0.294},
      {"measurement": "glycan array binding signal (z-score)", "setting": "Neu5Ac(a2-6)Gal(b1-4)Glc", "value": 0.446},
      {"measurement": "glycan array binding signal (z-score)", "setting": "[9]", "value": -0.496},
      {"measurement": "glycan array binding signal (z-score)", "setting": "[10]", "value": 0.122},
      {"measurement": "glycan array binding signal (z-score)", "setting": "[11]", "value": -0.032},
      {"measurement": "glycan array binding signal (z-score)", "setting": "[12]", "value": -0.49},
      {"measurement": "glycan array binding signal (z-score)", "setting": "Neu5Ac(b2-6)GalNAc", "value": -0.503},
      {"measurement": "glycan array binding signal (z-score)", "setting": "[13]", "value": -0.654}
    ]}
  ]
}
